Shiga toxin inh – blocks Shiga toxin action in Vero cells. Vero cells, Shiga toxin protein synthesis inhibition reporter. inhibition, % at 38.7 µM. hit rate 9.2% among 290,000. AID 2315; in the data active = inhibition mostly above about 28%, no sharp cut-off; inactive = mostly below about 43%
AmpC inh no detg – blocks E. coli AmpC beta-lactamase in detergent-free assay; P00811; AmpC nitrocefin hydrolysis, absorbance 480 nm, 0.0001% Triton; Potency, µM (doses to about 57.1 µM), hits mostly inhibitors; hit rate 0.52% among 330,000; AID 485341; note: nearly all actives have a fitted effect of over 20% in size
Target sequence (P00811 whole entry, looked up): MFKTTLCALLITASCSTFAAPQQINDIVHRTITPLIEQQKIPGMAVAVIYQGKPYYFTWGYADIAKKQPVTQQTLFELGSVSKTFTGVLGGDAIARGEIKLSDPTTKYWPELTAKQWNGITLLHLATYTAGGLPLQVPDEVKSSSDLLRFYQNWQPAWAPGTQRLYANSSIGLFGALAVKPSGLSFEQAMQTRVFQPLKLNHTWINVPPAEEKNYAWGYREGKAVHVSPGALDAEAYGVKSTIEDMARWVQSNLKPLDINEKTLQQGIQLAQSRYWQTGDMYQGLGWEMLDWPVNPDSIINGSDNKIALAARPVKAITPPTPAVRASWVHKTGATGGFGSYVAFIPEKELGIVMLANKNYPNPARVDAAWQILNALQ
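20 mM phosphate pH 7.0 + 0.01% (detergent screen) or 0.0001% Triton X-100; 5.3 nM AmpC reagent; cpd preinc 15 min RT; nitrocefin (800 uM stock) to start; A480 q20 s × 4 min; Activity was normalised to no-enzyme and no-compound control wells.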
CHX counter – affects cycloheximide protein synthesis inhibition readout, counter-screen. cell reporter, cycloheximide protein synthesis inhibition counterscreen. max response, %. hit rate 12% among 300,000. AID 2314; in the data active = max response mostly above about 13%, no sharp cut-off; inactive = mostly below about 14%; note: read at 38.3 µM for the half of the compounds with a filed dose
AMA1 RON2 block – disrupts binding of P. falciparum AMA1 to RON2; AlphaScreen AMA1-biotinylated RON2 peptide binding; Potency, µM (doses to about 58.2 µM), actives largely listed as inhibitors; hit rate 0.2% among 360,000; note: nearly all actives have a fitted effect of over 45% in size
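AMA1 (3D7) with his tag at 25 nM final met compounds first, then biotinylated RON2 peptide at 25 nM; detection used donor plus acceptor beads, 10 µg/mL apiece, read by AlphaScreen after 30 min at room temperature.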
SARS PLpro yeast – inhibitors of SARS-CoV papain-like protease in yeast. S. cerevisiae expressing SARS-CoV PLpro, growth rescue. Potency, µM (top dose mostly 32.9 µM), actives largely listed as activators. hit rate 0.19% among 330,000; calls by dose curve; note: nearly all actives have a fitted effect of over 55% in size
AmpC inh detg – blocks E. coli AmpC beta-lactamase in detergent assay | P00811 | AmpC hydrolysis of nitrocefin, absorbance 480 nm, 0.01% Triton | Potency, µM (top dose mostly 114 µM), most hits filed as inhibitors | hit rate 0.041% among 370,000; note: nearly all actives have a fitted effect of over 25% in size
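AmpC (5.3 nM in the dispensed reagent) in 20 mM phosphate pH 7.0 with 0.01% (detergent screen) or 0.0001% Triton X-100 was preincubated with compounds for 15 min at room temperature. Nitrocefin was then added from an 800 uM solution, and hydrolysis was followed at 480 nm.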
Numbers stand for hits; n = inactive; u = inconclusive; x = no result shown; [ ] = dose if it differs, or a comment. Only a selection was taken, and hits are over-represented in it overall. Unless noted, calls come from the whole dose curve; as a rule, active = well fitted curve in the direction sought with a large enough effect; inconclusive = small, poorly fitted or top-dose-only effect, or another doubt; inactive = no such curve, though single readings can be large; an effect the other way counts as inactive or inconclusive.

SMILES	Shiga toxin inh	AmpC inh no detg	CHX counter	AMA1 RON2 block	SARS PLpro yeast	AmpC inh detg
O=C(NCc1ccco1)C(=O)c1c[nH]c2ccccc12	54	n	31	n	n	n
c1cc(-c2noc(CC3CCCCC3)n2)ccn1	122	n	n	n	n	u
Cc1cc(O)ccc1Nc1nc(-c2cccnc2)cs1	51.2	n	31.0	n	n	n
Cc1c(Cl)cccc1NC(=O)c1cc(C2CC2)on1	101.7	n	35.3	n	n	u
CN(C)C(=O)c1ccc(S(=O)(=O)NCc2ccc(Cl)cc2)s1	x	x	x	x	x	n
CCOc1ccc(CCNC(=O)CN(C)S(=O)(=O)c2cccc3nsnc23)cc1OCC	n	n	n	n	n	n
COc1ccc2oc(C(=O)N(Cc3ccco3)Cc3cccs3)c(C)c2c1	x	32µM	x	n	n	n
CN(C)c1ccc(C(CNC(=O)c2ccccc2F)c2c[nH]c3ccccc23)cc1 (centres undefined)	n	n	n	n	n	n
CC1CCCC(NC(=O)COC(=O)c2ccc([N+](=O)[O-])s2)C1C (centres undefined)	x	n	x	n	n	x
COc1ccccc1C(=O)Nc1nnc(S(=O)(=O)N2CCOCC2)s1	n	n	14	n	n	n
N#Cc1ccccc1NC(=O)c1cc(=O)c2ccccc2o1	59	n	n	n	n	u
O=c1c2ccccc2nnn1Cc1nnc(-c2ccccc2Br)o1	128	n	44	n	n	n
C=CCn1c(O)c(C(CC)=Nc2cccc(C(=O)O)c2)c(=O)[nH]c1=O	76	n	76	n	n	n
COc1ccccc1N(CC(=O)NCCSCc1ccccc1)S(=O)(=O)c1ccccc1	x	x	x	n	x	x
COc1ccc(O)c(C(=O)c2cnn(-c3ccc(Cl)cc3)c2)c1	40	n	n	u	n	n
NC(=O)NOCc1ncc(C(F)(F)F)cc1Cl	n	n	n	n	n	n
Cc1ccc(C(=O)NCCc2nnc(SCC(=O)Nc3nc(-c4ccccc4)cs3)n2C)cc1	n	n	n	n	n	n
Cc1cc(C)c(NC(=O)CNC(=O)c2ccc3ncsc3c2)c(C)c1	x	n	x	n	n	x
CC(=Nc1cccc(C)c1)c1sc2ccccc2c1O	109	n	45	n	n	n
CC(C)Oc1ccc(C(=O)Nc2nc3ccccc3[nH]2)cc1	n	n	25	n	n	u
O=C(/C=C/c1cccc(Cl)c1)OCc1cn2cc(Cl)ccc2n1	n	n	n	n	n	n
COc1ccc(/C=C2\CCc3ccccc3C2=O)cc1O	42	n	22	n	n	u
COc1cc(-c2nc(CN3CCN(CC(C)C)C(=O)[C@@H]3C)c(C)o2)ccc1F	n	n	n	n	n	n
COc1ccc(Br)cc1/C=N/N1CCN(Cc2ccccc2)CC1	n	n	n	u	n	n
O=C1COc2ccc(OCc3ccc(F)cc3)cc21	100.9	n	51.0	n	n	n
SMILES	Shiga toxin inh	AmpC inh no detg	CHX counter	AMA1 RON2 block	SARS PLpro yeast	AmpC inh detg
O=C(CCN1C(=O)/C(=C\c2cccs2)SC1=S)NC1=NCCS1	n	n	n	n	n	n
CC(C)NS(=O)(=O)c1ccc(OCC(=O)N2CCN(C)CC2)cc1	n	n	n	n	n	n
CCCCCCOc1ccc(/C(N)=N/O)cc1	61.4	n	44.1	n	n	n
COc1nc(-c2cccc([N+](=O)[O-])c2)nc2ccccc12	n	n	n	n	n	n
O=[N+]([O-])c1cccc(-c2csc(Nc3ccccc3)n2)c1	90.6	n	68.1	u	n	n
CC(C)(C)S(=O)(=O)c1cnc2c(-c3ccc(F)cc3)cnn2c1N	n	n	n	n	n	n
O=c1[nH]c(-[n+]2ccccc2)c(/C=N/N=C(\[O-])c2ccccc2)s1	41	n	19	n	n	n
O=C(Nc1cccc(-c2nn[nH]n2)c1)c1ccc(Cl)s1	n	n	n	n	n	n
Cc1cc(C)c(NC(=O)NC(=O)c2ccc(F)cc2)c(C)n1	34.4	n	28.4	n	n	n
O=C(O)c1cc(N/N=C/c2cccc3ccccc23)ccc1Cl	114	n	103	n	n	n
CC(=Nc1ccccc1O)c1sc2ccccc2c1O	67	7.1µM	33	n	n	n
CCCNC(=O)c1ccc(N2CCC3(CC2)CC(c2cccc(Br)c2)=NO3)c(NC(=O)c2ccc(Cl)c([N+](=O)[O-])c2)c1	x	n	x	n	n	n
O=C(O)CSc1nnc(-c2ccccc2)o1	n	n	n	n	n	u
COc1ccc(C(=O)Nc2ccccc2C(=O)Nc2cc(C)ccn2)cc1	x	n	41	n	n	u
CC(=O)c1sc(NC(=O)Cc2c(F)cccc2Cl)nc1C	n	n	n	n	n	n
Clc1ccc(-c2csc3ncnc(NCCN4CCOCC4)c23)cc1	n	n	n	n	n	n
Cc1nc2ccc(NC(=O)Cc3cccs3)cc2s1	60	n	29	n	n	n
Cc1ccc(C)c(N2CCN(C(=O)c3cnn(C(C)(C)C)c3C3CCN(C(=O)OC(C)(C)C)CC3)CC2)c1	x	x	x	x	x	n
CSc1ncc(CN2CCCC(C(=O)c3ccc(C(C)(C)C)cc3)C2)cn1 (centres undefined)	n	n	22	n	n	n
CC(C)Cc1cc(C(=O)N2CCCC(C(=O)c3cc(F)ccc3F)C2)no1 (centres undefined)	n	n	n	n	n	n
O=C(COC(=O)C1=COCCO1)Nc1ccc2c(c1)OCO2	n	n	39	n	n	u
O=[N+]([O-])c1ccc2nc(-c3ccccc3[N+](=O)[O-])[nH]c2c1	n	n	26	n	n	n
CC(C)(C)NC(=O)NC(=O)COC(=O)c1c(F)cccc1Cl	109	n	36	n	n	n
O=c1cc(CO)oc2ccccc12	x	n	x	n	n	x
COC(=O)c1c(-c2ccc(Cl)cc2)noc1N1CCN(c2ccc(C)cc2C)CC1	x	x	x	x	x	n
SMILES	Shiga toxin inh	AmpC inh no detg	CHX counter	AMA1 RON2 block	SARS PLpro yeast	AmpC inh detg
O=C(NCc1ccncc1)c1cc2ccccc2nc1Cl	n	n	n	n	n	n
Nc1c(C(=O)NC2CC2)c2nc3ccccc3nc2n1-c1ccc2c(c1)OCO2	n	n	n	n	n	n
CC(=O)c1c(C)[nH]c(C(=O)Nc2ccccc2Cl)c1C	46	n	n	n	x	n
CC(C)(C)c1cc(C(=O)Nc2ccccc2)ccn1	n	n	25.0	n	n	n
Cc1c2cnn(-c3ccccc3)c(=O)c2c(C)n1CCCC(=O)N1CCN(C2CCCCC2)CC1	n	n	n	n	n	n
COc1ccccc1-n1cnc2cc(NCc3ccco3)ccc21	n	n	n	n	n	u
CC(=O)Nc1ccc2oc(-c3cc(F)c(F)cc3Cl)nc2c1	181	n	32	n	n	u
